In PubChem BioAssay AID651789 (National Center for Advancing Translational Sciences (NCATS), 2012):
Inconclusive results are not listed. Where a call stands in place of a potency, no number is given. Activity calls are given as the source filed them. Calls follow the shape of the dose curve; as a rule, active = well fitted inhibition curve with a large enough effect; inconclusive = small, poorly fitted or top-dose-only effect; inactive = no such curve, though single readings can be large or run the other way.

Experiment: Acumen qHTS Assay for Inhibitors of the mTORC1 Signaling Pathway in WT MEF Cells: Hit Validation; also: nearly all actives have a fitted effect of over 60% in size
In short: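 Read-out is immunofluorescent phospho-rpS6 (Ser235/236) normalised to PI-stained cell number, reported as % active cells using a 7.5 nM rapamycin threshold. Cells: WT or Tsc2-/-, p53-/- MEFs, compound-exposed 24 h at 37C; PI count also tracks viability.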
Potency is read from the fitted curve at half-maximal effect.

O=S(=O)(c1ccccc1)n1nc(-c2ccc(Cl)cc2)nc1NCc1ccccc1
Potency: inactive

CCCCN(CC)CCNC(=O)C1CCN(c2nnc(C)c3c(C)n(-c4ccc(C)cc4)nc23)CC1
Potency: inactive

CCS(=O)(=O)c1ncc(Cl)c(C(=O)NCc2ccccc2)n1
Potency: 3.29 µM (active)

CCCCS(=O)(=O)c1oc(-c2ccc(F)cc2)nc1S(=O)(=O)c1ccc(C)cc1
Potency: 5.21 µM (active)

COc1ccc(N(Cc2ccccc2)C(=O)c2nc(S(C)(=O)=O)ncc2Cl)cc1
Potency: 2.07 µM (active)

Cc1cccn2c(Nc3ccccc3)c(-c3cccs3)nc12
Potency: inactive

COc1ccc(S(=O)(=O)N(Cc2nc(-c3cccc(C)c3)no2)C2CCCCC2)cc1
Potency: inactive

CCCCS(=O)(=O)c1oc(-c2ccc(F)cc2)nc1S(=O)(=O)c1ccccc1
Potency: 0.656 µM (active)

CCC1=Nc2cc(C(=O)NC3CCCC3)ccc2Sc2ccc(Cl)cc21
Potency: 2.07 µM (active)

Cc1ccc(Nc2nc(C(N)=O)c(NC(=O)c3ccccc3Br)s2)cc1
Potency: 3.69 µM (active)

O=C(C1CCN(c2nc3ccccc3[nH]2)CC1)N1CCN(c2cccc(Cl)c2)CC1
Potency: inactive

CCOc1ccc(NC(=O)c2sc3nc4c(cc3c2N)CCCCCC4)cc1
Potency: inactive

CN(C)c1ccc(NC(=O)Cn2cc(S(=O)(=O)Cc3ccccc3Cl)c3ccccc32)cc1
Potency: 13.1 µM (active)

CCCCOc1cccc(C(=O)N2CCN(CCc3ccncc3)CC2)c1
Potency: inactive

O=C(CSc1nc2c([nH]c3ccccc32)c(=O)n1-c1ccc(F)cc1)NC1CCCCC1
Potency: inactive
